Assay outcomes (PubChem BioAssay)
Rows were chosen to be rich in hits. Some 6.8% of all compounds tested hit in one or more screens of this group.
Pf Dd2 inh = P. falciparum Dd2 growth inhibition; SYBR Green, 72 h; stronger effect = lower value; activity change, % at 10 µM; hit rate 2.3% among 94,000; AID 1159554; in the data active = activity change below about -80%; inconclusive = no clear call, values can overlap the other calls
T cruzi growth-1 = T. cruzi proliferation inhibition | T. cruzi beta-gal in NIH3T3, GalScreen luminescence, 90 h | inhibition, % at 8.34 µM | hit rate 5.9% among 77,000 | AID 624255;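 active = mean inhibition above about 93%, with at least 55% of replicates each passing it, limit read from the data, passing the limit was not always enough; inconclusive = only one of those two conditions holds; inactive = neither condition holds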
C diff growth = blocks growth of Clostridium difficile | Clostridium difficile clinical isolate growth, OD600, 24 h; stronger effect = lower value | growth activity, negative = inhibition, % at 16 µg/mL (by protocol) | hit rate 0.25% among 86,000 | AID 1259249;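 active = mean growth activity at or below -80% and every replicate also at or below -80%; inconclusive = mean at or below -80% but some replicate above -80%; inactive = mean growth activity above -80%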;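 also: 0% = DMSO wells and -100% = levofloxacin 16 µg/mL wells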
T cruzi growth-2 = inhibitors of T. cruzi proliferation; shares compounds with T cruzi growth-1; T. cruzi beta-gal in NIH3T3, GalScreen luminescence, 90 h; inhibition, % at 8.35 µM; hit rate 72% among 5,600; AID 651739;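 active = mean replicate inhibition above about 95% and at least 55% of replicates individually reaching it, limit read from the data; inconclusive = only one of the two criteria is met; inactive = neither criterion is met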
T cruzi growth-3 = Trypanosoma cruzi proliferation inhibition; shares compounds with T cruzi growth-1; T. cruzi beta-gal in NIH3T3, GalScreen luminescence, 90 h; inhibition, % at 2.09 µM; hit rate 21% among 5,600;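 active = mean inhibition above about 95%, with at least 55% of replicates also reaching it, limit read from the data; inconclusive = meets just one of the two conditions; inactive = meets neither condition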;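 also: plate controls were neutral control median for no effect and positive control median for full effect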
NIH3T3 tox = kills mouse NIH/3T3 fibroblasts. AID 651742. shares compounds with T cruzi growth-1. hit rate 14% among 5,600. NIH/3T3 viability, CellTiter-Glo ATP luminescence, 90 h. cytotoxicity (signal decrease), % at 8.35 µM;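 active = mean signal decrease across replicates above about 35% based on untreated-well scatter, with enough replicates individually passing, limit read from the data; inconclusive = no rule stated though some were filed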;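 also: 0% = median of neutral control wells and 100% = median of positive control wells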
3T3 cytotox 2 = NIH/3T3 (mouse) viability loss | shares compounds with T cruzi growth-1 | NIH/3T3 viability, CellTiter-Glo ATP luminescence, 90 h | inhibition, % at 24.9 µM | hit rate 56% among 5,600 | AID 651744;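 active = mean loss of cell viability signal at or above a set limit, and enough replicates individually reaching it; inconclusive = meets only the mean limit or only the replicate share; inactive = meets neither condition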;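 also: 0% = median of neutral control wells and 100% = median of positive control wells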
Numbers without * were called inactive; ? = inconclusive; / = no result shown.

SMILES | Pf Dd2 inh | T cruzi growth-1 | C diff growth | T cruzi growth-2 | T cruzi growth-3 | NIH3T3 tox | 3T3 cytotox 2
C[C@H](NC(=O)C[C@H]1CC[C@H]2[C@@H](COC[C@@H](O)CN2C(=O)Nc2cc(Cl)cc(Cl)c2)O1)c1ccccc1 | 2 | 40 | / | / | / | / | /
C[C@H](CO)N1C[C@H](C)[C@H](CN(C)Cc2cncnc2)Oc2ncc(C#Cc3ccccn3)cc2C1=O | 37 | 79 | 1 | / | / | / | /
C/C=C/c1cnc2c(c1)C(=O)N([C@H](C)CO)C[C@H](C)[C@H](CN(C)C(=O)C1CC1)O2 | 31 | 0 | 11 | / | / | / | /
CCCC#Cc1ccc2c(c1)O[C@H](CN(C)C(=O)C1CCC1)[C@@H](C)CN([C@@H](C)CO)S2(=O)=O | -33 | 108* | -13 | 102* | 56 | 12 | 39*
C[C@@H]1CN([C@@H](C)CO)S(=O)(=O)c2ccc(-c3cncnc3)cc2O[C@@H]1CN(C)Cc1cccnc1 | 2 | 18 | 6 | / | / | / | /
Cc1ccc(S(=O)(=O)N2CC[C@@H]3[C@H]2c2cc(-c4ccccc4F)ccc2N[C@@H]3CO)cc1 | 9 | ? | -2 | 99* | 76 | 38* | 100*
Cc1cccc(-c2ccc([C@@H]3[C@@H](CO)N4CCCCN(Cc5cncnc5)C[C@@H]34)cc2)c1 | 13 | 43 | -4 | / | / | / | /
OC[C@H]1[C@H](c2ccc(-c3ccccc3)cc2)[C@@H]2CN(CCC(F)(F)F)CCCCN12 | -65 | 106* | 21 | 100* | 75 | 65* | 102*
Cc1noc(C)c1NC(=O)Nc1ccc2c(c1)C(=O)N([C@@H](C)CO)C[C@@H](C)[C@H](CN(C)Cc1ccc(C(=O)O)cc1)O2 | 23 | 2 | / | / | / | / | /
COc1ccc(-c2cnc3c(c2)C(=O)N([C@H](C)CO)C[C@@H](C)[C@@H](CN(C)S(=O)(=O)c2ccc(OC)cc2)O3)cc1 | -21 | 69 | / | / | / | / | /
O=C(Cc1ccccn1)N[C@H]1CC[C@@H](CCNS(=O)(=O)c2cccc(F)c2)O[C@@H]1CO | 2 | 101* | / | 41 | 19 | 5 | 18
O=C(C[C@H]1CC[C@H]2[C@@H](COC[C@H](O)CN2C(=O)Nc2ccc(Cl)cc2)O1)NCCc1ccncc1 | 0 | 78 | 56 | / | / | / | /
COc1ccc2c3c([nH]c2c1)[C@@H](CO)N(Cc1ccccc1)CC31CN(C)C1 | -25 | / | 3 | / | / | / | /
C[C@@H]1CCCCO[C@H](CN(C)Cc2ccc(C(F)(F)F)cc2)[C@H](C)CN([C@@H](C)CO)C(=O)c2cc(NC(=O)Nc3ccc4c(c3)OCO4)ccc2O1 | -80 | 83 | / | / | / | / | /
C[C@H](CO)N1C[C@H](C)[C@H](CN(C)Cc2ccc(C(=O)Nc3ccccc3N)cc2)Oc2ccc(NC(=O)C3CC3)cc2CC1=O | -33 | 78 | -6 | / | / | / | /
C[C@@H]1CN([C@@H](C)CO)S(=O)(=O)c2ccc(C#CC3CCCCC3)cc2O[C@H]1CN(C)C(=O)Cc1ccncc1 | -70 | ? | / | 103* | 78 | 17 | 103*
Cc1ccc(S(=O)(=O)Nc2ccc3c(c2)CC(=O)N([C@@H](C)CO)C[C@@H](C)[C@H](CN(C)Cc2ccc(C(=O)Nc4ccccc4N)cc2)O3)cc1 | -76 | 41 | 5 | / | / | / | /
C[C@H](CO)N1C[C@H](C)[C@@H](CN(C)Cc2ccc(C(F)(F)F)cc2)OCCCC[C@H](C)Oc2ccc(NC(=O)Nc3ccc4c(c3)OCO4)cc2C1=O | 21 | 80 | / | / | / | / | /
COc1cccc(-c2ccc([C@H]3[C@H]4CN(C(=O)c5ccc6c(c5)OCO6)CCCCN4[C@H]3CO)cc2)c1 | -47 | 76 | 5 | / | / | / | /
COCC(=O)N1C[C@H](C)[C@@H](OC)CN(C)C(=O)c2cc(NC(=O)Nc3ccccc3)ccc2OC[C@@H]1C | -32 | -26 | / | / | / | / | /
C[C@H](CO)N1C[C@H](C)[C@@H](CN(C)S(=O)(=O)c2ccc(Cl)cc2)OCCCC[C@H](C)Oc2ccc(NS(=O)(=O)c3ccccc3)cc2C1=O | -67 | / | -3 | / | / | / | /
CCCC#Cc1ccc2c(c1)O[C@@H](CN(C)CCC)[C@H](C)CN([C@@H](C)CO)S2(=O)=O | -57 | 99* | / | 101* | 62 | 39* | 104*
O=C(N[C@@H]1C=C[C@H](CC(=O)N2CCCCC2)O[C@@H]1CO)c1cccc(F)c1 | -4 | 9 | 4 | / | / | / | /
OC[C@@H]1Nc2ccc(C#Cc3ccccc3)cc2[C@H]2[C@@H]1CCN2Cc1nccs1 | -40 | ? | 47 | 99* | 107* | 31 | 99*
CC(C)CC#Cc1cnc2c(c1)C(=O)N([C@@H](C)CO)C[C@@H](C)[C@@H](CN(C)Cc1ccc(F)cc1)O2 | -57 | ? | 11 | 108* | 58 | 5 | 57*
SMILES | Pf Dd2 inh | T cruzi growth-1 | C diff growth | T cruzi growth-2 | T cruzi growth-3 | NIH3T3 tox | 3T3 cytotox 2
CC(C)C#Cc1ccc([C@H]2[C@@H](CO)N3CCCCN(C(=O)c4ccc5c(c4)OCO5)C[C@@H]23)cc1 | -1 | 99* | -7 | 110* | 106* | 68* | 50*
Cc1ccc(S(=O)(=O)N(C)C[C@@H]2OCCCC[C@H](C)Oc3ccc(NC(=O)Cc4ccccc4)cc3C(=O)N([C@@H](C)CO)C[C@H]2C)cc1 | -79 | 58 | / | / | / | / | /
COc1ccc(S(=O)(=O)Nc2ccc3c(c2)C(=O)N([C@@H](C)CO)C[C@@H](C)[C@H](CN(C)Cc2ccc(C(=O)Nc4ccccc4N)cc2)OCCCC[C@@H](C)O3)cc1 | ? | 62 | 1 | / | / | / | /
CC(C)CC#Cc1ccc2c(c1)O[C@H](CN(C)S(C)(=O)=O)[C@@H](C)CN([C@H](C)CO)S2(=O)=O | -1 | 46 | / | / | / | / | /
CCCN1[C@@H]2c3ccc(-c4ccc(C(=O)N(C)C)cc4)c(=O)n3C[C@@H]2[C@@H](CO)[C@@H]1C(=O)NCC | 9 | 56 | -1 | / | / | / | /
N#Cc1cccc(-c2ccc3c(c2)[C@H]2[C@H](CCN2Cc2cncnc2)[C@H](CO)N3)c1 | -53 | 53 | -11 | / | / | / | /
CC(C)C#Cc1ccc([C@H]2[C@H]3CN(S(=O)(=O)Cc4ccccc4)CCCCN3[C@H]2CO)cc1 | -3 | 110* | -3 | 106* | 46 | 27 | 21
Cc1ccc(S(=O)(=O)N(C)C[C@@H]2OCCCC[C@@H](C)Oc3ccc(NS(=O)(=O)c4cccs4)cc3C(=O)N([C@@H](C)CO)C[C@H]2C)cc1 | -43 | 86 | / | / | / | / | /
